M1 ag – human M1 muscarinic receptor agonists, primary screen, Fluo-8 calcium fluorescence, CHO-K1 cells, HTS. activation, % at 3 µM. AID 588814, 2011. 360,000 compounds, 0.33% hits. CHO-K1 hM1, agonist mode; 0% DMSO, 100% acetylcholine EC100. Muscarinic acetylcholine receptor M1 (Homo sapiens), P11229;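 active = activation above the run's mean compound activation plus 3 SD, cut at about 16% in these data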;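 also: peak over basal fluorescence ratio within a 140 s kinetic read after compound addition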
Target sequence (P11229 whole entry, looked up): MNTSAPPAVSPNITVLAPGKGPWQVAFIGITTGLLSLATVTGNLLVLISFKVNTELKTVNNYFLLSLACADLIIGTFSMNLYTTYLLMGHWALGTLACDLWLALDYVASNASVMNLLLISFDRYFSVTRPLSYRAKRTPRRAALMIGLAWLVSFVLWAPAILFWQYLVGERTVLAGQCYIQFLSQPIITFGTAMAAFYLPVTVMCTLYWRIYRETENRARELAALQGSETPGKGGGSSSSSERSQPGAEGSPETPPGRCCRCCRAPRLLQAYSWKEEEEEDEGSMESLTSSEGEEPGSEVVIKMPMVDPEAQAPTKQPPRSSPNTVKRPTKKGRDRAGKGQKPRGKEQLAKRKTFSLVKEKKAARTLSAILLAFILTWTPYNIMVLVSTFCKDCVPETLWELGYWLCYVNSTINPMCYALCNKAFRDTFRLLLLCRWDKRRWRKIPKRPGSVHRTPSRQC
M1 PAM – human M1 muscarinic receptor positive allosteric modulators, primary screen, CHO-K1 cells, Fluo-8 calcium fluorescence, 1536-well; CHO-K1 hM1, ACh EC20; 0% = ACh EC20, 100% = maximal ACh; activation, % at 3 µM; 360,000 compounds, 0.088% hits; AID 588819, 2011; in the data active = activation above about 19%, passing the limit was not always enough
M1 antag – human M1 muscarinic receptor antagonists, primary screen, CHO-K1 cells, Fluo-8 calcium fluorescence, 1536-well. CHO-K1 hM1, ACh EC80 antagonist. inhibition, % at 3 µM. 360,000 compounds, 1.3% hits;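 active = percent inhibition above its own plate's cutoff, namely the mean of that plate's compound wells plus 3 SD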;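 also: peak over basal fluorescence ratio during 140 s after agonist addition; 0% = ACh EC80 plus DMSO and 100% = DMSO alone without agonist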
CHO-K1 Ca antag – nonselective inhibitor or artifact in parental CHO-K1 cells; ATP-induced calcium, Fluo-8 fluorescence; inhibition, % at 3 µM; 360,000 compounds, 0.6% hits; AID 602250;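 active = inhibition above a per-plate cutoff, the plate's mean sample inhibition plus 3 SD, cut at about 24% in these data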;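 also: 0% = DMSO plus EC80 ATP and 100% = DMSO alone without ATP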
CHO-K1 Ca ag – counter-screen for M1 agonists: effect in parental CHO-K1 cells. Fluo-8 calcium fluorescence; scaled to maximal ATP response, vehicle zero. activation, % at 3 µM. 360,000 compounds, 0.48% hits. AID 602248, 2012; in the data active = activation above about 15%;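 also: untransfected CHO-K1 host cells lacking M1 receptor as counterscreen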
M1 PAM parental – nonselective calcium activators in parental CHO-K1 cells, primary screen, counter-screen for M1 PAM project, cell-based, Fluo-8 calcium fluorescence, full deck, 1536-well; ATP EC20; 0% at ATP EC20, 100% at ATP max; 360,000 compounds, 0.02% hits; activation, % at 3 µM;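 active = activation above the run cutoff, the mean activation of all test compounds plus 3 SD, cut at about 40% in these data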;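 also: peak over basal fluorescence ratio in a 140 s read after ATP addition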
* marks the source's active call; other numbers are inactive results. In the library only some 2.3% were active in any assay of this set; here they are far more common.

SMILES | M1 ag | M1 PAM | M1 antag | CHO-K1 Ca antag | CHO-K1 Ca ag | M1 PAM parental
Cc1c(N=C(N)/N=C(\N)Nc2ccccc2)c(=O)n(-c2ccccc2)n1C | -12 | -27 | 67* | -2 | 0 | -7
CN(Cc1cccs1)c1nc(-c2cccnc2)nc2ccccc12 | -8 | -19 | 35* | -9 | 3 | -6
CC(C)C[C@H]1CNC(=S)N1CC1CCN(CC2CCC(C(C)(C)C)CC2)CC1 (stereo partly drawn) | -10 | -31 | 76* | -6 | 1 | 9
Cc1nc2ccc(Cl)cc2c(-c2ccccc2Cl)c1CC(=O)O | -2 | 6 | -4 | 11 | 1 | -4
CCOC(=O)Nc1ccc2c(c1)N(C(=O)C(C)N1CCCC1)c1ccccc1CC2 (stereo not drawn) | -12 | -35 | 91* | -6 | 0 | 4
CC(CCc1ccccc1)NC(=O)COC(=O)c1ccccc1O (stereo not drawn) | 2 | 4 | -11 | -9 | 16* | 15
CCOC(=O)Cc1csc(NC(=O)c2ccc(NC(C)=O)cc2)n1 | -1 | 6 | -4 | -15 | 1 | 10
FC(F)(F)Sc1ccc(NC(=S)NCc2ccccc2)cc1 | 3 | -19 | 40* | 31* | 11 | -19
O=C(NC(NC(=S)Nc1ccccc1)C(Cl)(Cl)Cl)c1cccc(Cl)c1 (stereo not drawn) | 4 | -16 | 30* | 32* | 14 | -10
CCOc1ccc(C(=O)NCC(=O)OCc2cc([N+](=O)[O-])cc3c2OCOC3)cc1OCC | -8 | 7 | -8 | -4 | 1 | 16
NC(=O)c1ccsc1NC(=O)COC(=O)Cc1ccsc1 | 5 | -1 | -4 | -2 | 6 | 7
CCOc1cccc(-c2c(C(=O)N/N=C/c3sccc3C)nnn2-c2nonc2N)c1 | 1 | 6 | -1 | -6 | 3 | 5
S=C1N(c2ccccc2)C(c2ccc(Cl)cc2)N2CCCN12 (stereo not drawn) | -7 | -21 | 96* | -3 | 0 | 7
COc1ccc(Cc2nnc(NC(=O)Nc3ccc(C)cc3)s2)cc1OC | 0 | 10 | -10 | 13 | 0 | -12
COc1ccc(/C=C2\SC(=S)N(CC3CCCO3)C2=O)cc1 (stereo not drawn) | 0 | 6 | -12 | 5 | 0 | -17
Cn1c(CN2CCOCC2)nc2cc(NC(=O)COc3ccccc3)ccc21 | -7 | 6 | -2 | -12 | 2 | 13
CCOc1ccc(-n2c(-c3ccccc3)c[n+]3c2CCC3)cc1 | -5 | -15 | 38* | -12 | 1 | 17
COc1ccc(CNc2ncnc3c2[nH]c2cc(OC)c(OC)cc23)cc1 | -3 | -10 | 20 | 14 | 3 | -26
CSc1cccc(CN2CCC(CO)(Cc3cccc(C(F)(F)F)c3)CC2)c1 | -7 | -17 | 31* | 0 | 3 | 0
CC1=C2C3OC(=O)C(C)C3CCC2(C)C=CC1=NO (stereo not drawn) | -1 | -4 | -4 | -5 | 1 | -8
O=C(NC1CCCCC1)C(=O)c1c(-c2ccccc2)[nH]c2ccccc12 | -4 | 1 | -5 | 27* | 0 | -11
CC(C)C(NC(=O)c1ccc(C(C)(C)C)cc1)C(=O)NCc1ccccn1 (stereo not drawn) | -8 | -30 | 55* | -8 | 0 | -15
COc1ccc(OC)c(C2C(C#N)=C(N)Oc3c2c(C)nn3-c2ccc(C)cc2)c1 (stereo not drawn) | -2 | -4 | -16 | 28* | 0 | -8
FC(F)(F)c1cccc(NC(=S)N2CCN(c3cccc(C(F)(F)F)c3)CC2)c1 | -4 | -15 | 38* | 12 | 0 | -3
CC(NC(=O)CN1CCCC1)C12CC3CC(CC(C3)C1)C2 (stereo not drawn) | -4 | 9 | 3 | 1 | 0 | -6

Assay outcomes from PubChem.
